13 molecules from ChEMBL document CHEMBL3433997, “St. Jude Leishmania screening dataset” (2016) can be followed below.

Holding throughout (format): functional
In assay [1] the target is Solute carrier family 2, facilitated glucose transporter member 1 (Homo sapiens) (UniProt P11166). As to the kind of experiment: ST_JUDE_LEISH: Cytotoxicity at 2uM final concentration against transgenic Leishmania Mexicana promastigotes LmGLUT1 that are glucose transport deficient and complemented with the human glucose transporter GLUT1. Activity is measured by DNA content using SYBR green in vitro.
Sequence of Solute carrier family 2, facilitated glucose transporter member 1 (Homo sapiens) (P11166 whole entry): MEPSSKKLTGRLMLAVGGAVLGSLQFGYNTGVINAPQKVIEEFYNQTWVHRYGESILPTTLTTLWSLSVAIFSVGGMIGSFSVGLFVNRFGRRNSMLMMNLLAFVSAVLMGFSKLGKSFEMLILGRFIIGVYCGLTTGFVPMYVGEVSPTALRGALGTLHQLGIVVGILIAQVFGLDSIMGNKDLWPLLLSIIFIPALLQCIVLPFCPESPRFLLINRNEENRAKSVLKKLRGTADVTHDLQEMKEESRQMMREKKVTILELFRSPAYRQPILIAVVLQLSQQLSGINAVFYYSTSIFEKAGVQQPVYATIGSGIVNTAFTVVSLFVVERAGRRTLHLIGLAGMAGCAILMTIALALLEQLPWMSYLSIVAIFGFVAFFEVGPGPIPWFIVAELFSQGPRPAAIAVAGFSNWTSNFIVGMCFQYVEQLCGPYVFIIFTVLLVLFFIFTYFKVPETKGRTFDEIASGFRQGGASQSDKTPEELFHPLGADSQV

The target in assay [2] is Hexose transporter 1 (Plasmodium falciparum) (UniProt O97467). As to the kind of experiment: ST_JUDE_LEISH: Cytotoxicity at 2uM final concentration against transgenic Leishmania Mexicana promastigotes LmPfHT that are glucose transport deficient and complemented with the Plasmodium falciparum hexose transporter. Activity is measured by DNA content using SYBR green in vitro.

Assay [3] deals with Glucose transporter (Leishmania mexicana) (UniProt O61059). As to the kind of experiment: ST_JUDE_LEISH: Cytotoxicity at 2uM final concentration against transgenic Leishmania Mexicana promastigotes LmGT2 that are glucose transport deficient and complemented with the L. Mexicana glucose transporter 2. Activity is measured by DNA content using SYBR green in vitro.

Take `CC(=NNC(=N)N)c1ccc2c(c1)Cc1ccccc1-2`: the inhibition (usually the relative decrease from the control value, in per cent) was -1.01% in assay [1], 0.42% in assay [2] and -1.5% in assay [3].

On to `Clc1ccc2c(NN=Cc3cccnc3)ccnc2c1`, for which the inhibition was 6.14% in assay [1], 0.59% in assay [2] and 5.48% in assay [3].

For `CNC(=O)c1cnc(Nc2ccc(OCC(O)CN(C)C)cc2)nc1Nc1cccc([N+](=O)[O-])c1` (centres undefined), the inhibition amounted to 3.44% in assay [1], 3.59% in assay [2] and 3.56% in assay [3].

On to `CC1(C)N=C(N)N=C(N)N1OCCCCON1C(N)=NC(N)=NC1(C)C`, for which the inhibition amounted to 3.48% in assay [1], 3.55% in assay [2] and 3.76% in assay [3].

On to `CCCN(CCC)CCCN(CCCN(CCC)CCC)c1cc(C)nc(Nc2ccc3cc(Br)ccc3c2)n1`, for which the values for the inhibition in assay [1], in assay [2] and in assay [3] were 50.9%, 35.1% and 37.8%, respectively.

With `COc1cc(NC(=O)/C=C/c2cc(F)cc(F)c2F)cc(OCCN2CCN(CCN3CCOCC3)CC2)c1`, the inhibition in assay [1] is 3.46%; in assay [2], 1.58%; in assay [3], 2.54%.

Take `CC(C)C(=O)NC(c1ccc(Cl)cc1)c1ccc2cccnc2c1O` (centres undefined): the inhibition turned out to be 3.14% in assay [1], 5.18% in assay [2] and 2.63% in assay [3].

With `Cc1ccc(Nc2ccnc(Nc3ccc(C)c(F)c3)n2)cc1O`, the inhibition came out at 9.14% in assay [1], 12.6% in assay [2] and 3.98% in assay [3].

In the case of `COc1ccc2[nH]c(C)cc(=NN=Cc3ccccc3)c2c1`, the results for the inhibition in assay [1], in assay [2] and in assay [3] were -2.87%, 0.32% and -0.26%, respectively.

As to `O=C(Cc1cccc(O)c1)Nc1ccc(-c2cccc(-c3nc4cc(C(F)(F)F)ccc4[nH]3)c2)cc1`, the inhibition in assay [1] is -0.18%; in assay [2] it was 1.54%; in assay [3], 0.62%.

Take `CCOc1ccc(C(=O)N2CCOC(CCN3CCC4(CCc5ccccc54)CC3)(c3ccc(Cl)c(Cl)c3)C2)cc1` (centres undefined): the figures for the inhibition in assay [1], in assay [2] and in assay [3] were 5.41%, 5.56% and 5.12%, respectively.

With `CCNC(=O)N1CCc2ccc(Oc3nc(NCc4ccccc4OC)ncc3C)cc2CC1`, the inhibition in assay [1] is 5.14%; in assay [2] it was 6.01%; in assay [3] it was 2.64%.

As to `CCCC(C)c1cnc2nc(N)nc(N)c2c1C` (centres undefined), the inhibition in assay [1] was determined as 3.61%; in assay [2] it was 4.91%; in assay [3] it was 4.24%.
